These compounds were tested against Solute carrier family 2, facilitated glucose transporter member 1 (Homo sapiens) (UniProt P11166) (assay: ST_JUDE_LEISH: Cytotoxicity at 2uM final concentration against transgenic Leishmania Mexicana promastigotes LmGLUT1 that are glucose transport deficient and complemented with the human glucose transporter GLUT1. Activity is measured by DNA content using SYBR green in vitro).
Sequence of Solute carrier family 2, facilitated glucose transporter member 1 (Homo sapiens) (P11166 whole entry): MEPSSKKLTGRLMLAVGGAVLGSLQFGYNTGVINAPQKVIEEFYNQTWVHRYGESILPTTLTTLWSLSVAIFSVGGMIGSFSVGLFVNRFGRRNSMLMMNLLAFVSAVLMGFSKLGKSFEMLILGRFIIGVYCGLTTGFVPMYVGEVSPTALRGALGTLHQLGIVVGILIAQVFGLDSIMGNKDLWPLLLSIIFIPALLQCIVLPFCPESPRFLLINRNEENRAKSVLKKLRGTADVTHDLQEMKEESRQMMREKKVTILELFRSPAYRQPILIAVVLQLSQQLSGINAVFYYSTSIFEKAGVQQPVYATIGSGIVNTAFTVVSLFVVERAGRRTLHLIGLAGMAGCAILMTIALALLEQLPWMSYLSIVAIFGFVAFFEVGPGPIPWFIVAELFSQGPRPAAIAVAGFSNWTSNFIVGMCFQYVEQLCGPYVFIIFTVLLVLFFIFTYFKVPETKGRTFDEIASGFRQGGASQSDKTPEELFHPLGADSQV
Type: functional
In the case of `COc1ccc2c(=NN=Cc3ccccc3)cc(C)[nH]c2c1`, the inhibition is reported as 12.1%.
Work on `CCC(=O)Nc1ccc(Nc2nc(C)cc(N3CCCC3)n2)cc1` yielded an inhibition of 3.46%.
`O=C(Nc1cccc(-c2cccc(-c3nc4cc(F)ccc4[nH]3)c2)c1)Nc1ccc2c(c1)OCO2` gave an inhibition of 1.84%.
With `CN(C)CCNC(=O)NC1CN(c2ncnc3cc(-c4ccccc4)sc23)C1` the inhibition was 5.45%.
For `O=C(Nc1ccc(C(=O)Oc2ccc3ccccc3c2)cc1)N[C@@H](Cc1ccc(O)cc1)C(=O)NC1CCN(Cc2ccc(O)cc2)C1` (stereo not given in full), the inhibition was 0.75%.
Compound `CC(C)[C@H](NC(=O)c1ccc(O)c(-c2ccc(Cl)c(Cl)c2)c1)C(=O)NC1CCCCCC1` has an inhibition of 0.48%.
`CN(C)c1ccc(-c2ccc(C(=O)NC3CCN(Cc4cccc(C(F)(F)F)c4)CC3)s2)cc1` gave an inhibition of 4.91%.
Work on `Fc1ccc2nc(Nc3nc(-c4ccccn4)cs3)sc2c1` yielded an inhibition of 20.7%.
For `Cc1nc(-c2ccc3c(c2)CCN(CCC2CCC(NC(=O)c4cc5cccc(Cl)c5[nH]4)CC2)CC3)no1` (stereo not given), the inhibition was 0.58%.
Compound `CCCNCc1ccc(-c2ccc(CN(CCOC)C(=O)c3cnc(C)cn3)cc2)nc1` has an inhibition of -0.38%.
`CC(C)c1ccc(NC(=O)NCCCC2CCCN(CCCCCNC(=O)/C=C/c3ccc(Cl)c(Cl)c3)C2)cc1` (stereo not given) was tested, and the inhibition was 1.47%.
`CC(C)C(=O)NC(NC(=S)Nc1ccc(Br)cc1)C(Cl)(Cl)Cl` (stereo not given) showed an inhibition of -2.18%.
`Cc1cc(C(=O)NCc2ccc(-c3c(C)noc3C)cc2)n(-c2ccccc2)n1` gave an inhibition of 4.79%.
For `C=C[C@H]1CN(CCCCCCC)CC[C@H]1CCN(C)c1ccnc2ccc(OC)cc12`, the inhibition was 1.17%.
Compound `O=C(NCCCCN1CCN(c2cccc3ccccc23)CC1)c1ccc(NC(=O)c2ccc(Cl)cc2)cc1` has an inhibition of 2.65%.
For `CCN(CC)CCCN(C(=O)Nc1c(Cl)cncc1Cl)c1nc(-c2ccc(F)cc2)cs1`, the inhibition was 2.47%.
`N=C(N)NN=Cc1ccccc1OCc1ccccc1Cl` was tested, and the inhibition was -0.49%.
In the case of `O=C(Nc1ccc(Cl)cc1)Nc1ccc(-c2cccc(-c3nc4ccccc4[nH]3)c2)cc1`, the inhibition is reported as 1.48%.
For `CC(=O)c1cccc(NC(=O)NC2CCN(c3ccnc(Nc4ccc(F)cc4)n3)C2)c1` (stereo not given), the inhibition was -1.36%.
`O=C(NCCNc1ccnc(Nc2ccc(F)cc2)n1)Nc1ccc2c(c1)OCO2` gave an inhibition of 1.78%.
With `O=C(NCc1cccc(F)c1)Nc1cccc(-c2ccc(-c3nc4cc(F)ccc4[nH]3)cc2)c1` the inhibition was 2.2%.
In the case of `CCCCCCCCNCc1c(O)ccc2ccccc12`, the inhibition is reported as 3.46%.
`Cc1cc(C(=O)CN2C(=O)NC3(CCCc4ccccc43)C2=O)c(C)n1Cc1ccco1` (stereo not given) gave an inhibition of 1.28%.
In the case of `C[C@H](NC(=O)c1c(CN2CCC(N3CCCCC3=O)CC2)c(-c2cccs2)nc2ccccc12)C1CCCCC1`, the inhibition is reported as 4.3%.
In the case of `O=c1[nH]ccc2nc(N[C@@H]3CCNC3)nc(Nc3ccc4c(c3)S(=O)(=O)CC4)c12`, the inhibition is reported as 5.93%.
Compound `CC(=O)c1ccc(NC(=O)CSc2nc(-c3ccccc3Cl)ns2)cc1` has an inhibition of 2.79%.
`CCCC[C@H](NC(=O)O[C@H](COc1ccc(OCc2ccccc2)cc1)C(C)(C)C)C(=O)C(=O)Nc1cc[nH]n1` showed an inhibition of 3.68%.
`CCCC(CNCc1cccc(I)c1)CNc1cc(=O)c2ccccc2[nH]1` (stereo not given) gave an inhibition of 1.04%.
`Cc1ccc(-n2cc(CNCCc3nc(C)c[nH]3)c(-c3ccc(F)cc3)n2)cc1` showed an inhibition of 4.34%.
Work on `O=S(=O)(NC1CCN(c2ccnc3ccccc23)C1)c1ccc(OC(F)(F)F)cc1` (stereo not given) yielded an inhibition of 2.25%.
Work on `O=S(=O)(NCCN1CCCC1)c1ccc(-c2cccc(CNC3Cc4ccccc4C3)c2)s1` yielded an inhibition of 13.9%.
`CC(C)CNC(=O)c1ccc(-c2cccc(CN3CCC(N4CCCC4)CC3)c2)nc1` gave an inhibition of 2.51%.
With `Nc1c(Cl)cc(C(O)CNCCCCCOCCc2ccc3occc3c2)cc1Cl` (stereo not given) the inhibition was 3.53%.
`CS(=O)(=O)c1ccc(Nc2ncc(-c3ccc(S(C)(=O)=O)cc3)c(OCC(F)(F)F)n2)cc1` showed an inhibition of 4.36%.
`Cc1[nH]c(C)c(-c2ccc(-c3ccc4c(c3)OCO4)nc2)c(=O)c1Br` was tested, and the inhibition was 0.29%.
In the case of `CC(C)(C)c1cc(CN2CCN(Cc3ccccc3)CC2)cc(C(C)(C)C)c1O`, the inhibition is reported as 1.34%.
With `COCCN1CCN(Cc2cccc(-c3ccc(-c4nc5ccccc5[nH]4)cc3)c2)CC1` the inhibition was 0.45%.
In the case of `COc1ccc(NC(=O)c2ccc(-c3cccc(OCc4ccccc4)c3)cc2)cc1N1CCN(C)CC1`, the inhibition is reported as 1.72%.
Compound `O=C(NC(=S)Nc1cc(C(F)(F)F)cc(C(F)(F)F)c1)c1ccc(Cl)cc1` has an inhibition of 0.72%.
Work on `O=C(Nc1cccc(OC2CCN(Cc3ccccc3)CC2)c1)c1ccc([N+](=O)[O-])cc1` yielded an inhibition of 4.89%.
